High-throughput results (PubChem)
Plk1 PBD FP: blocks phosphopeptide binding to human Plk1 polo box domain; P53350; Plk1 PBD phosphopeptide binding, fluorescence polarization; inhibition, %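 (tested at about 20 µM)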; 97,000 tested, 0.13% active; AID 693; in the data active means inhibition above about 34%, passing the limit was not always enough
HUVEC tox IL1B: HUVEC cytotoxicity counter-screen, IL-1B stimulated | HUVEC cell count loss, Hoechst imaging | cell count reduction, % at 2 µM | 94,000 tested, 0.41% active | AID 845;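 active means cell count reduction more than 3 SD above the screen-wide mean, cut at about 70% in these data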
NFkB transloc pot: enhances IL-1B driven NFkB nuclear translocation | 94,000 tested, 0.3% active | HUVEC IL-1B NFkB p65 nuclear translocation imaging | AID 819 | activation, % at 2 µM;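 active means activation above 40%, about the mean plus 3 SD, also judged a hit on visual image review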;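 further: percent activation is computed from the nuclear over cytoplasmic p65 intensity ratio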
IL1B NFkB inh: blocks IL-1B driven NFkB nuclear translocation in HUVEC cells. HUVEC IL-1B NFkB p65 nuclear translocation imaging. inhibition, % at 2 µM. 94,000 tested, 0.43% active;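 active means inhibition above about 30% together with a positive call from visual inspection of the well image, limit read from the data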;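 further: nuclear over cytoplasmic p65 intensity ratio measured by imaging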
PLK1 inh: blocks human PLK1 kinase activity | P53350 | recombinant PLK1 kinase, TR-FRET peptide phosphorylation | inhibition, % at 10 µM | 97,000 tested, 0.53% active | AID 619;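 active means inhibition of 50% or more in the single-concentration screen; inactive means inhibition below 50%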
Pyk2 oligo antag: blocks oligomerization of human Pyk2 in cells; Q293 cells, Pyk2 FERM NanoBiT luminescence; hits give low values; z-score (the deposit names both 25 µM and 10 µM); 99,000 tested, 0.83% active; Q14289;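 active means Z-score of -3 or lower, scaled per plate to the spread of control and sample wells; inactive means z-score above -3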;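 further: negative z-score means lost luminescence so less FERM oligomerization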
Target sequence (Q14289 whole entry, looked up): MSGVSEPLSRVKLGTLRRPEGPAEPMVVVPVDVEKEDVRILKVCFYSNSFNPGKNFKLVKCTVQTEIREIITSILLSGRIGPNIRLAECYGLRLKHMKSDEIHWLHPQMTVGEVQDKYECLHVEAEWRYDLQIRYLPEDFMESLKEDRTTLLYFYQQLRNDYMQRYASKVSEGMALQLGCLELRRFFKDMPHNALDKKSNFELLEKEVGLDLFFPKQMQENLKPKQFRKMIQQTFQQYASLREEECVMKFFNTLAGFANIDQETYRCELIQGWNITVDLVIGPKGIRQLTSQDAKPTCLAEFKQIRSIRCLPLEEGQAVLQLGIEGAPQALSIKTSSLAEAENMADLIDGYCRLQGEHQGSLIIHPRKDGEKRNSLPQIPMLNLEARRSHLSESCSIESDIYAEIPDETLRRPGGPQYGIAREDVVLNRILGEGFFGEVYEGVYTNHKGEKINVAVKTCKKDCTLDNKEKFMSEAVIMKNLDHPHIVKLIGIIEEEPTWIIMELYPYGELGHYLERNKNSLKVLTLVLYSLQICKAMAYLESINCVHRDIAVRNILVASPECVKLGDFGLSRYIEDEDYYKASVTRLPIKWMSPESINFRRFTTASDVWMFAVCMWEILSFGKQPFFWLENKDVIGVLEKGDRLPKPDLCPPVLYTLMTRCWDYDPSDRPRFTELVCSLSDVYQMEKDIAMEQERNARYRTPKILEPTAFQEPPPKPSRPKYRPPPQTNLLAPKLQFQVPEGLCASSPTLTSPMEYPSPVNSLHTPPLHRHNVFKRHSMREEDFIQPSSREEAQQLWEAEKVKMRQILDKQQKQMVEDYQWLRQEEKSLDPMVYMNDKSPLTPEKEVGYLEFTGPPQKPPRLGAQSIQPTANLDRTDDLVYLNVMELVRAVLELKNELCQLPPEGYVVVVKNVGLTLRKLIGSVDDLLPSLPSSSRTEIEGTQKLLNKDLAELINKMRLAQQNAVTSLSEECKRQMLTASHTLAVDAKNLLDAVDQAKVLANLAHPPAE
Of the large screens only hits and unclear results are named; the others gave an inactive call. Compounds with a hit are over-represented: about 2.2% of the library has one in this group of screens.

Cc1onc(-c2ccccc2)c1C(=O)Nc1nnc(-c2ccncc2)s1	Pyk2 oligo antag -3.2
CC(C)(C)NC(=O)NC(=O)COC(=O)c1cc(=O)[nH]c2ccccc12	Pyk2 oligo antag -3.8
Cc1ccc(CNC(=O)c2ccc(CNc3c(N4CCCC4)c(=O)c3=O)cc2)cc1	NFkB transloc pot 41 (no result: Pyk2 oligo antag)
CCCCOc1ccc2c(C)cc(=O)oc2c1OCCCC	none
Cc1ccc(S(=O)(=O)N2CCSC2c2ccco2)cc1 (configuration not stated)	none
NC(=O)CCCc1nc(-c2ccccc2Cl)no1	none
CC(C)Oc1ccc(C2CC(=O)N(c3ccc(N(C)C)cc3)C2=O)cc1 (configuration not stated)	Pyk2 oligo antag -4.2
O=C(Nc1ccccc1F)c1cc2nc(C(F)F)cc(C(F)F)n2n1	none
CC1CCN(c2c(NCc3ccc(C(=O)N4CCc5ccccc54)cc3)c(=O)c2=O)CC1	NFkB transloc pot 118 (no result: Pyk2 oligo antag)
CN(C)S(=O)(=O)c1ccc(C(=O)NCc2nnc(SCC(=O)Nc3ccc(F)cc3)n2-c2ccc(F)cc2)cc1	none (no result: Plk1 PBD FP, HUVEC tox IL1B, NFkB transloc pot, IL1B NFkB inh, PLK1 inh)
O=C(c1csc2ccccc12)N1CCN(c2ccc(Cl)c(Cl)c2)CC1	IL1B NFkB inh 62
CC(=O)/C(=C/N(C)C)Sc1ccc(C)cc1	none
CCC1C(=O)Nc2nc(-c3ccccc3)c(-c3ccccc3)n2N=C1C (configuration not stated)	NFkB transloc pot 120
Cn1c(NC(=O)c2cc(-c3ccc4c(c3)OCO4)nc3ccccc23)cc(=O)n(C)c1=O	Pyk2 oligo antag -4
COc1cccc(Oc2cnc(N)nc2-c2ccc(OC)cc2O)c1	Pyk2 oligo antag -3.87
CCCCCOC(=O)c1cc(=O)[nH]c2ccccc12	Pyk2 oligo antag -3.5
O=C(NC1CCCCC1)C(c1ccc2ncccc2c1)N(Cc1ccc2c(c1)OCO2)C(=O)c1cccs1 (configuration not stated)	Pyk2 oligo antag -3.6
Cn1c(SCC(=O)Nc2ccc3c(c2)OCO3)nnc1-c1cnccn1	HUVEC tox IL1B 86
N#CCCn1cc(C(CC(=O)c2ccc(Br)cc2)C(=O)O)c2ccccc21 (configuration not stated)	PLK1 inh 55.9 (no result: HUVEC tox IL1B, NFkB transloc pot, IL1B NFkB inh, Pyk2 oligo antag)
CCCOc1ccc(C(=O)N2CCN(c3ccc(N)cc3Cl)CC2)cc1	Pyk2 oligo antag -3.9
Cc1ccc(S(=O)(=O)N2CCc3ccccc3C2CN2C(=O)c3ccccc3C2=O)cc1 (configuration not stated)	none
Cc1ccc(N=C2NC(=O)/C(=C\c3ccsc3)S2)c(C)c1	none (no result: Plk1 PBD FP, HUVEC tox IL1B, NFkB transloc pot, IL1B NFkB inh, PLK1 inh)
O=C(CC1(O)C(=O)Nc2ccccc21)c1ccccc1 (configuration not stated)	PLK1 inh 65 (no result: HUVEC tox IL1B, NFkB transloc pot, IL1B NFkB inh, Pyk2 oligo antag)
Cc1ccc(-n2c3c(c(=O)[nH]c2=O)C(NS(=O)(=O)c2ccc(Cl)cc2)(C(F)(F)F)C(=O)N3)cc1 (configuration not stated)	none (no result: Plk1 PBD FP, HUVEC tox IL1B, NFkB transloc pot, IL1B NFkB inh, PLK1 inh)
CC1Cc2ccccc2N1C(=O)C1CCCN(S(=O)(=O)c2cccc3cccnc23)C1 (configuration not stated)	PLK1 inh 55 (no result: HUVEC tox IL1B, NFkB transloc pot, IL1B NFkB inh, Pyk2 oligo antag)
CSc1ncc(Cl)c(C(=O)C(C#N)c2nc3c(C)cc(C)cc3c(=O)[nH]2)n1 (configuration not stated)	Pyk2 oligo antag -3 (no result: Plk1 PBD FP, HUVEC tox IL1B, NFkB transloc pot, IL1B NFkB inh, PLK1 inh)
COc1ccc(-c2cnc(N)nc2-c2ccc(OC)cc2O)cc1	Pyk2 oligo antag -3.06
CCOC(=O)c1ccc(N2C(=O)c3n[nH]c(C)c3C2c2ccc(OC)cc2)cc1 (configuration not stated)	none
N#Cc1c(-c2ccco2)cc(-c2cccnc2)nc1N	PLK1 inh 55
Cc1ccc(NC(=S)N(C)Cc2cn(C)c3ccccc23)cc1	none (no result: Plk1 PBD FP, HUVEC tox IL1B, NFkB transloc pot, IL1B NFkB inh, PLK1 inh)
COC(=O)c1ccc2c(=O)n(CCCCCC(=O)NCc3ccc4c(c3)OCO4)c(=O)[nH]c2c1	HUVEC tox IL1B 90
Cn1c(COc2ccc3ccccc3c2)nnc1SCC(=O)OC1CCCCC1	NFkB transloc pot 41.1
CC(=O)Nc1nnc(SCc2ccc(F)cc2)s1	HUVEC tox IL1B 80
CCOC(=O)N1CCC(N2C(=O)c3cc(C(=O)NC4CCCCC4)ccc3C2O)CC1 (configuration not stated)	PLK1 inh 60.8 (no result: HUVEC tox IL1B, NFkB transloc pot, IL1B NFkB inh, Pyk2 oligo antag)
Cc1cnc(N)c2c(=O)oc3ccccc3c12	PLK1 inh 52 (no result: HUVEC tox IL1B, NFkB transloc pot, IL1B NFkB inh, Pyk2 oligo antag)
CN(CC(=O)Nc1ccccn1)S(=O)(=O)c1ccc(Cl)cc1	none
Clc1ccc(Sc2cc(Cl)c(-c3ccccc3)nn2)cc1	Pyk2 oligo antag -3.43
CCN1CCN(C(=O)Nc2ccccc2OC)CC1	HUVEC tox IL1B 92
O=C(Nc1cc(Sc2ccccn2)cc([N+](=O)[O-])c1)c1ccc(Cl)cc1	Pyk2 oligo antag -3.71
COc1cc(-c2nnc(COC(=O)c3c4c(nc5ccccc35)CCCC4)o2)cc(OC)c1OC	none (no result: Pyk2 oligo antag)
Cc1cc(O)ccc1Nc1nc2ccccc2nc1Nc1ccc(O)cc1C	none
O=C(NCc1ccccc1)C(c1ccccc1)N(Cc1ccc2c(c1)OCO2)C(=O)Cc1cccs1 (configuration not stated)	none
Cc1nn(C)c(C)c1NC(=O)CSc1nc(Cc2ccccc2)nc2c1cnn2-c1ccccc1	none
Cc1cc(C)c(C)c(S(=O)(=O)NCc2ccc(C(=O)N3CCCCC3)cc2)c1C	none
COc1cc2c(cc1OC)C(c1cc3cc(OC)c(OC)cc3[nH]c1=O)N(C(=O)C1CC1)CC2 (configuration not stated)	NFkB transloc pot 45
CC1CCCCN1C(=O)/C(=C\c1ccccc1)c1ccccc1 (configuration not stated)	none
O=S(=O)(NCCSCc1c(Cl)cccc1Cl)c1ccc2c(c1)OCCO2	Pyk2 oligo antag -4.3
O=C(Nc1ccc2c(c1)OCO2)c1c(F)cccc1F	none
CCn1c(SCC(=O)Nc2cccc(NC(=O)c3cccs3)c2)nnc1-c1ccncc1	NFkB transloc pot 41.5
Cc1ccc(-c2cc3cccc[n+]3cc2-c2ccc(C)cc2)cc1	none (no result: Plk1 PBD FP, HUVEC tox IL1B, NFkB transloc pot, IL1B NFkB inh, PLK1 inh)
O=C1c2ccc(-c3nc4ccccc4o3)cc2C(=O)N1Cc1ccccc1	none
O=c1[nH]c(CSc2nc(-c3ccc(F)cc3)cs2)nc2ccccc12	none (no result: Plk1 PBD FP, HUVEC tox IL1B, NFkB transloc pot, IL1B NFkB inh, PLK1 inh)
Cc1cc(C(=O)NCCN2CCCCC2C)n(-c2ccccc2)n1 (configuration not stated)	none (no result: Pyk2 oligo antag)
Cn1nc(-c2ccc(C(=O)Nc3cccc(Cl)c3)cc2)c2ccccc2c1=O	none
COc1cc2c(cc1NC(=O)CN(C)Cc1nc3ccccc3c(=O)[nH]1)oc1ccccc12	Pyk2 oligo antag -3.4 (no result: Plk1 PBD FP, HUVEC tox IL1B, NFkB transloc pot, IL1B NFkB inh, PLK1 inh)
Cn1c(SCC(=O)c2ccc3c(c2)OCCO3)nnc1C1CC1	PLK1 inh 61.3
Cc1c(C=O)cnn1CCC(=O)O	none
N#Cc1cc(-c2ccccc2)nnc1Sc1ccc(Cl)cc1	none
COc1ccccc1NC(=O)N1CCN(c2ccccn2)CC1	PLK1 inh 62 (no result: HUVEC tox IL1B, NFkB transloc pot, IL1B NFkB inh, Pyk2 oligo antag)
